Data published in ChEMBL document CHEMBL4513146, “CO-ADD screening of Karazin Kharkiv National University (Ukraine) compounds”.
Measured potencies and affinities stand elsewhere.

Experiments:
[1] = test system: Staphylococcus aureus; details: Concentration 32 ug.mL-1;; ASSAY_TEST Inhibition of Bacterial Growth; detection method Absorption (OD600); MEDIA CAMHB; plate type 384well; NBS; CORNING #3640; time 18 hr
[2] = test system: Escherichia coli; details: Concentration 32 ug.mL-1;; ASSAY_TEST Inhibition of Bacterial Growth; detection method Absorption (OD600); MEDIA CAMHB; plate type 384well; NBS; CORNING #3640; time 18 hr

`Cc1ccc(Oc2nccn3c(=O)n(CC(=O)Nc4cccc(Br)c4)nc23)cc1` showed an Inhibition [1] of 4.81% and an Inhibition [2] of -7.18%.
Molecule `COc1ccc(C(=O)CSc2nnc3c(=O)n(-c4ccc(Br)cc4)ccn23)cc1` has an Inhibition [1] of 17.48% and an Inhibition [2] of 2.13%.
`COc1ccc(NC(=O)Cn2nc3c(SC4CCCCC4)nccn3c2=O)cc1` showed an Inhibition [1] of -2.9% and an Inhibition [2] of -3.75%.
For `COc1ccc(NC(=O)Cn2nc3c(Oc4ccccc4)nccn3c2=O)cc1OC`, the Inhibition [1] was 1.69% and the Inhibition [2] was -7.24%.
`CCCCOc1ccc(-c2cc3c4nnc(SCC(=O)Nc5cc(F)ccc5C)n4ccn3n2)cc1` showed an Inhibition [1] of -12.48% and an Inhibition [2] of -11.69%.
`Cc1ccc(-n2ccn3c(=O)n(Cc4ccccc4)nc3c2=O)cc1C` gave an Inhibition [1] of 5.93% and an Inhibition [2] of -8.73%.
In the case of `CCOC(=O)c1ccccc1NC(=O)Cn1nc2c(Oc3ccccc3)nccn2c1=O`, the Inhibition [1] is reported as 12.16% and the Inhibition [2] is reported as 1.14%.
Molecule `COc1ccc(N(Cc2cccc(F)c2)S(=O)(=O)c2ccc3nnc(C)n3c2)cc1` has an Inhibition [1] of -0.61% and an Inhibition [2] of -14.24%.
For `CCOc1ccc(NC(=O)Cn2nc3c(Oc4cccc(OC)c4)nccn3c2=O)cc1`, the Inhibition [1] was 13.11% and the Inhibition [2] was 1.75%.
In the case of `Cc1cc(C)c(NC(=O)CSc2nnc3c4cc(-c5ccccc5)nn4ccn23)c(C)c1`, the Inhibition [1] is reported as 6.45% and the Inhibition [2] is reported as -2.49%.
Molecule `Cc1cccc(-c2nc(CSc3nc4ccccc4n4c(C)nnc34)c(C)o2)c1` has an Inhibition [1] of 9.9% and an Inhibition [2] of 1.23%.
`Cc1cc2nn(CC(=O)NCc3ccc4c(c3)OCO4)c(=O)n2c(Nc2ccccc2C)n1` showed an Inhibition [1] of 0.76% and an Inhibition [2] of -4.19%.
Work on `COc1ccc(NC(=O)Cn2nc3nc(N4CCOCC4)ccn3c2=O)cc1F` yielded an Inhibition [1] of -2.35% and an Inhibition [2] of -9.58%.
With `COc1cccc(CNC(=O)CSc2nnc3c(=O)n(-c4ccc(F)cc4)ccn23)c1OC` the Inhibition [1] was 19.94% and the Inhibition [2] was 2.01%.
Molecule `CCOc1ccc(-n2ccn3c(SCC(=O)c4ccc(OC)cc4)nnc3c2=O)cc1` has an Inhibition [1] of 15.17% and an Inhibition [2] of -3.52%.
Work on `Cc1ccc(-c2nnc3c(=O)n(CC(=O)Nc4cc(C)cc(C)c4)c4ccccc4n23)cc1` yielded an Inhibition [1] of 10.86% and an Inhibition [2] of 0.18%.
In the case of `O=c1c2sccc2n2c(=O)n(Cc3cccc(C(F)(F)F)c3)nc2n1Cc1cccs1`, the Inhibition [1] is reported as 22.09% and the Inhibition [2] is reported as 2.86%.
For `Cc1ccccc1Oc1nccn2c(=O)n(CC(=O)Nc3ccc(C(C)C)cc3)nc12`, the Inhibition [1] was -1.76% and the Inhibition [2] was -10.99%.
For `CC(C)Cn1c(=O)c2sccc2n2c(=O)n(CC(=O)NC(C)(C)C)nc12`, the Inhibition [1] was -11.52% and the Inhibition [2] was -13.32%.
In the case of `O=C(Cn1nc2c3sc(N4CCCC4)nc3ncn2c1=O)Nc1cccc(Br)c1`, the Inhibition [1] is reported as 14.01% and the Inhibition [2] is reported as 2.84%.
In the case of `O=C(Cn1nc2c3cc(-c4ccccc4)nn3ccn2c1=O)N1CCCc2ccccc21`, the Inhibition [1] is reported as 4.94% and the Inhibition [2] is reported as 2.28%.
In the case of `NC(=O)C1CCN(C(=O)CCc2nnc3c(N4CCCCC4)nc4ccccc4n23)CC1`, the Inhibition [1] is reported as 14.39% and the Inhibition [2] is reported as 0.84%.
`COc1ccc(CNC(=O)Cn2nc3c(N4CCN(c5ccccc5C)CC4)nccn3c2=O)cc1` was tested, and the Inhibition [1] was 6.39% and the Inhibition [2] was -3.43%.
`CC(C)c1nnc2c(=O)n(CC(=O)Nc3ccc(Br)cc3)c3ccccc3n12` showed an Inhibition [1] of 9.7% and an Inhibition [2] of 7.11%.
For `CC(C)c1nnc2c(=O)n(CC(=O)Nc3cccc(C#N)c3)c3ccccc3n12`, the Inhibition [1] was 14.89% and the Inhibition [2] was 2.48%.
For `CCCN(C)c1nccn2c(=O)n(CC(=O)Nc3cccc(Cl)c3F)nc12`, the Inhibition [1] was 4.66% and the Inhibition [2] was 0.13%.
Molecule `Cc1ccc(Cl)cc1NC(=O)CSc1nc2ccccc2n2c(C)nnc12` has an Inhibition [1] of -8.21% and an Inhibition [2] of -3.62%.
With `CSc1cccc(NC(=O)Cn2nc3c(Oc4ccccc4C)nccn3c2=O)c1` the Inhibition [1] was 6.72% and the Inhibition [2] was -2.85%.
Work on `O=C(Cn1nc2c(N3CCOCC3)nccn2c1=O)Nc1cc(C(F)(F)F)ccc1Cl` yielded an Inhibition [1] of 6.98% and an Inhibition [2] of 4.52%.
For `O=C(NCc1ccccc1)c1ccc2nn(CC(=O)N3CCN(c4ccccc4F)CC3)c(=O)n2c1`, the Inhibition [1] was 3.54% and the Inhibition [2] was -3.36%.
For `N#CCn1nc2n(Cc3ccccc3)c(=O)c3ccc(C(=O)NC4CCCCC4)cc3n2c1=O`, the Inhibition [1] was -2.91% and the Inhibition [2] was -12.22%.
For `CC(C)c1ccc(N(Cc2cc(F)cc(F)c2)S(=O)(=O)c2cccn3cnnc23)cc1`, the Inhibition [1] was 8.68% and the Inhibition [2] was -1.47%.
`Cc1nnc2c(S(=O)(=O)N(Cc3cccc(Cl)c3)c3ccc(F)c(F)c3)cccn12` gave an Inhibition [1] of 3.24% and an Inhibition [2] of -3.66%.
